Screening data deposited in PubChem by several laboratories.
HSF1 inhib = HSF1 inhibitors in luciferase reporter cells, primary screen, cell-based, NIH3T3, luminescence; activity change, negative = inhibition, % at 7.5 µM (by protocol); NIH3T3-HGL HSE-luciferase, MG132-induced, luminescence 8 h; active compounds read low; 300,000 compounds, 0.77% hits;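 active = more than half of replicate wells show activity change below -50%, luminescence cut by over half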;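 also: luciferase reports HSF-1 transcriptional activity via heat shock element; 0% = median of DMSO wells and -100% = zero luminescence signal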
HSP90 inh = HSP90 inhibitors, primary screen, cell lysate, luminescence; Heat shock protein HSP 90 (rabbit reticulocyte lysate; luciferase refolding); Rabbit reticulocyte lysate, luciferase refolding luminescence, 3 h; inhibition, % at 5.6 µM; 290,000 compounds, 0.91% hits;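 active = inhibition above the screen-wide mean plus 3 SD, computed separately per campaign, cut at about 16% in these data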;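 also: 0% = DMSO wells and 100% = 60 µM geldanamycin wells; inhibitors lower the luminescence because luciferase stays unfolded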
PG9 Ab binder = binders of HIV-1 gp120 antibody PG9, primary screen, biochemical, TR-FRET; TR-FRET gp120-PG9 antibody binding; AID 624416, 2012; inhibition, % at 6.7 µM; 360,000 compounds, 0.43% hits; HIV-1 gp120 / PG9 antibody interaction; in the data active = inhibition above about 8.5%
SMARCA2 act = SMARCA2 (BRM) function activators, primary screen, cell-based, luminescence, high throughput; MG213 cells, MMTV-luciferase reporter, dexamethasone, overnight; activation, % at 9.1 µM; 370,000 compounds, 1% hits; AID 652017, 2013; in the data active = activation above about 7.8%;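 also: 0% = vehicle wells and 100% = reference activator wells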
AI-2 QS mod = Vibrio harveyi AI-2 quorum sensing modulators, primary screen, JMH597 strain, luminescence/OD600 ratio. Vibrio harveyi JMH597 AI-2 luminescence/OD600 ratio, 9 h; active compounds read low; strain lacks LuxN and CqsS sensors; 0 = neutral-control median. activity change, % at 7.5 µM. 300,000 compounds, 0.4% hits; in the data active = activity change below about -75%, passing the limit was not always enough;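 also: luminescence divided by OD600 gain over 9 h not by final OD600 alone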
GAA850 FXN act = FXN promoter activators, primary screen, cell-based, luciferase luminescence, HEK293 lucGAA850. activation, % at 6 µM. 360,000 compounds, 0.56% hits. HEK293 lucGAA850 FXN promoter luciferase reporter, 24 h; percent of 10 µM SAHA response;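 active = activation above the average of all compounds screened plus 3 SD, cutoff fixed separately per campaign, cut at about 7.5% in these data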;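 also: 0% = DMSO wells and 100% = 10 µM SAHA wells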
SMARCA2 conf = SMARCA2 (BRM) function activators, confirmation, cell-based, luminescence, triplicate | 3,500 compounds, 30% hits | AID 652260, 2013 | activation, % at 9.1 µM | MG213 cells, MMTV-luciferase with dexamethasone, overnight; MG213 cells expressing E1A, Rb sequestered; DMSO wells 0%, reference activator 100% | shares compounds with SMARCA2 act;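 active = activation above its plate's cutoff, the mean activation of tested wells plus 3 SD, cut at about 7.9% in these data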
VP16 Luc act = GAL4-VP16 luciferase reporter activation, counter-screen for SMARCA2 (BRM) activator project, cell-based, pG5luc, luminescence, high throughput; AID 686939, 2013; HEK293 GAL4-VP16 pG5luc reporter; scaled: DMSO wells 0%, SAHA wells 100%; activation, % at 9.1 µM; shares compounds with SMARCA2 act; 3,500 compounds, 41% hits;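 active = activation above the solvent-only control well mean plus 3 SD, averaged across control plates, cut at about 5.2% in these data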
* marks the source's active call; other numbers are inactive results; u = inconclusive; x = not tested or not shown. Rows were chosen to be rich in hits. Some 3.4% of all compounds tested hit in one or more screens of this group.

SMILES | HSF1 inhib | HSP90 inh | PG9 Ab binder | SMARCA2 act | AI-2 QS mod | GAA850 FXN act | SMARCA2 conf | VP16 Luc act
CC(=O)Nc1ccc(NCN2C(=O)[C@@H]3[C@H]4CC[C@H](C4)[C@@H]3C2=O)cc1 | -3 | -1 | -3 | 8.9* | 7 | 3 | -4 | 0
Cc1nnc(-n2cccc2)s1 | x | x | 0 | -1 | x | x | x | x
CC(=O)N1CCN(C(=O)c2ccc(CNC(=O)c3cccc(Br)c3)cc2)CC1 | x | x | x | 1 | x | x | x | x
CCN(CC)CCNC(=O)c1cc2c(=O)n(C)c3ccccc3c2s1 | -4 | 2 | 0 | 14* | 7 | 3 | 14* | 2
COc1ccc(CNC(=O)COC(=O)c2cccn2C)cc1 | x | x | 1 | 1 | x | 2 | x | x
Cc1ccc(S(=O)(=O)c2nc(S(C)(=O)=O)sc2N2CCCCCC2)cc1 | 3 | 0 | 0 | -3 | 17 | 2 | x | x
Cc1ccc(C(=O)CSc2nnc(-c3ccco3)n2Cc2ccccc2)cc1 | 11 | -2 | -1 | 11* | 17 | 4 | 6 | 4
CN(C)c1ccc(N=Cc2nc(-c3ccccc3)oc2O)cc1 | 19 | -2 | -9 | 2 | 12 | 3 | x | x
O=C(Cc1cccs1)Nc1ccc(NC(=O)c2ccco2)cc1 | 6 | -3 | 1 | 12* | 14 | 7 | 6 | 7.9*
O=[N+]([O-])c1ccc(-c2nc3ccc([N+](=O)[O-])cc3[nH]2)cc1 | 37 | -1 | -1 | 1 | 19 | 3 | x | x
COC(=O)C1=C(C)N(C)C(=NCc2ccc(OC)cc2)NC1c1cccc(C(F)(F)F)c1 (configuration not stated) | x | x | -2 | -1 | x | x | x | x
c1ccn2c(c1)nc1c2nc2ccccn21 | -6 | 8 | -9 | 12* | 13 | 7 | 5 | 4
Cc1ccc(NC(=O)c2cnccn2)c(Br)c1 | 5 | -3 | -1 | 10* | 29 | 5 | 8 | 6.2*
CC(=O)C1(C(=O)NC2CCCC2)CC(c2ccccc2C(F)(F)F)=NO1 (configuration not stated) | x | x | x | -4 | x | x | x | x
CC1CCCN(c2cccc3c2S(=O)(=O)N([C@H](C)c2ccccc2)C[C@@H](COCc2ccccc2)O3)C1 (some centres not stated) | x | x | 0 | -4 | x | x | x | x
Cc1ccc(NC(=O)COC(=O)C2CCC(=O)N2)c([N+](=O)[O-])c1 (configuration not stated) | -3 | -4 | 1 | 13* | 9 | 2 | -2 | 1
Cc1nn(C)c(C)c1S(=O)(=O)N(CC(=O)NC1CCCCCC1)c1ccc(C(C)C)cc1 | -1 | 1 | -1 | -4 | 12 | 2 | x | x
CC1CN(C(=O)CCC(=O)NC(C)c2ccccc2)c2cc(Cl)ccc2O1 (configuration not stated) | 0 | -1 | 1 | 8.3* | 30 | -1 | -2 | 2
Cn1c(-c2ccccc2)c(/C=N/NC(=O)c2cccnc2)c2ccccc21 | 10 | 0 | -1 | 12* | 13 | 0 | 6 | 2
COC(=O)[C@]12C[C@H](CC(=O)N3CCOCC3)C(=O)N(Cc3ccco3)C1=C[C@H](C1CCCC1)O[C@@H]2C | x | x | x | -2 | x | x | x | x
COc1ccc(-c2noc(C3CCCN(C(=O)Nc4cc(C)cc(C)c4)C3)n2)cc1 (configuration not stated) | x | x | x | 10* | x | x | 1 | 9.7*
O=C(O)c1cc2cc(Cl)ccc2[nH]1 | x | x | 0 | -3 | x | -1 | x | x
Cc1cccc(-c2nsc(SCC(=O)Nc3ccc4c(c3)OCO4)n2)c1 | 39 | -2 | 0 | 9.7* | 13 | 3 | 2 | 1
Cc1ccn2c(c1)nc(=S)n2C(=O)c1ccccc1 | -25 | 6 | 1 | 5 | 6 | -7 | x | x
CN(C)c1ccc(C#Cc2ccc3cc(CCO)oc(=O)c3c2)cc1 | x | x | x | x | x | 4 | x | x
SMILES | HSF1 inhib | HSP90 inh | PG9 Ab binder | SMARCA2 act | AI-2 QS mod | GAA850 FXN act | SMARCA2 conf | VP16 Luc act
CNC(=O)NC(=S)NC(=O)c1ccc(OC)cc1 | 6 | -3 | 1 | 10* | -1 | 5 | 0 | 2
Cc1ccc2nc(NC(=O)COC(=O)c3cccnc3)sc2c1 | x | x | -3 | 1 | x | 1 | x | x
c1ccc2[nH]c(-c3ccncc3)nc2c1 | 8 | -4 | -1 | 9.5* | 11 | 3 | 1 | 2
Nc1ccc(S(=O)(=O)NC2(C(F)(F)F)NC(=O)N(Cc3ccccc3)C2=O)cc1 (configuration not stated) | 0 | 3 | -1 | 8.0* | -1 | -1 | -5 | 0
CCC(=O)Nc1ccc2c(c1)ncn2-c1ccc(C)cc1 | 26 | -4 | 0 | 8.6* | 12 | 7 | 6 | 8.7*
Cc1cc(C)c(S(=O)(=O)c2cccc(Cl)c2)c(=O)[nH]1 | -8 | -4 | -3 | 11* | 7 | -1 | -3 | 0
NS(=O)(=O)c1ccc(N/N=C/c2cn(-c3ccccc3)nc2-c2cccs2)cc1 | 5 | -2 | -2 | 9.6* | 54 | 4 | 9.2* | 5
CCOc1ccc(NC(=O)NN2C(C)CCCC2C)cc1 (configuration not stated) | 3 | 5 | 1 | 15* | 2 | 0 | -5 | 0
Cc1ccc2nc(-c3ccc(NC(=O)CSCC(=O)O)cc3)sc2c1 | 4 | 0 | 1 | 16* | 8 | 4 | 6 | 20*
O=C(Nc1ccc(F)cc1)C(c1cc2ccccc2o1)N1CCN(C(=O)c2ccco2)CC1 (configuration not stated) | x | x | -1 | 0 | x | x | x | x
COCCN(C(=O)Cc1cccs1)c1nnc(-c2cccnc2)s1 | -6 | 1 | -2 | 4 | 20 | 1 | x | x
COc1ccc(-c2c(Cc3ccccc3)nc(NC(=O)c3ccccc3)n2C)cc1 | x | x | x | -6 | x | x | x | x
CCN1CCN(c2cc(C)c3cc(NC(=S)N4CCN(c5ccccc5)CC4)ccc3n2)CC1 | -3 | 0 | -1 | 9.1* | 24 | 1 | 26* | 1
C=CCN1C(=O)N/C(=C/c2ccc(N3CCOCC3)o2)C1=O | u | 1 | -4 | 6 | 26 | x | x | x
CCC(C(=O)NC1CCCC1)n1c(-c2cc3ccccc3[nH]2)nc2ccccc21 (configuration not stated) | x | x | -2 | -2 | x | x | x | x
